Compound activity as filed in PubChem BioAssay.
GPR151 ag = activators of human GPR151, primary screen, cell-based, PathHunter beta-arrestin, luminescence. G-protein coupled receptor 151 (Homo sapiens), Q8TDV0. activation, % at 11.2 µM. 650,000 tested, 1% active. PathHunter beta-arrestin GPR151 cells; in the data active = activation above about 4.9%;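 note: 0% = median of compound wells and 100% = cells with positive control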
TEAD-YAP inh = TEAD-YAP interaction inhibition, primary screen, TEAD-YAP interaction inhibitor project, luminescence, HEK-TIYL cells; TEAD-Gal4/YAP UAS-luciferase luminescence; inhibition, % at 9.12 µM; 640,000 tested, 1.4% active; AID 1259422, 2018; in the data active = inhibition above about 32%;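 note: 0% = median of test compound wells and 100% = reference inhibitor wells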
MITF inh = MITF inhibitors, primary screen, biochemical, AlphaScreen, human; Microphthalmia-associated transcription factor (Homo sapiens), O75030; AlphaScreen MITF homodimerization, bead proximity signal; inhibition, % at 2.6 µM; 650,000 tested, 0.91% active; in the data active = inhibition above about 50%;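 note: 0% = vehicle wells with protein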
Target sequence (O75030 whole entry, looked up): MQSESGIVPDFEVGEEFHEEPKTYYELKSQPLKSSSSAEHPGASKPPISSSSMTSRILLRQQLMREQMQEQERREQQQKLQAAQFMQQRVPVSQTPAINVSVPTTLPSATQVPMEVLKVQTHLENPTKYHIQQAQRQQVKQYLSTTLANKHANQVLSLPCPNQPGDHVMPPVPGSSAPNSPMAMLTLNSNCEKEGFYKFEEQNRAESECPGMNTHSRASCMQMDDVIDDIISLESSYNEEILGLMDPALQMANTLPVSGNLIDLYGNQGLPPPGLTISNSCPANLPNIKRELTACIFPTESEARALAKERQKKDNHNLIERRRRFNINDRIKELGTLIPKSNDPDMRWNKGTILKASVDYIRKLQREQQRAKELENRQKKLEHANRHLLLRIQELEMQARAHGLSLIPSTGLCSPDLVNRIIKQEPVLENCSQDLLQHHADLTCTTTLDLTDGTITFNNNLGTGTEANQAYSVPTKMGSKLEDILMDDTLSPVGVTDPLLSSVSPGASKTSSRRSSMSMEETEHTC
FBW7 act = FBW7 E3 ligase activators, primary screen, biochemical, AlphaScreen, human; 650,000 tested, 0.13% active; AlphaScreen FBW7–phospho-cyclin E peptide binding, activator screen; AID 1259310, 2017; F-box/WD repeat-containing protein 7 (Homo sapiens), Q969H0; normalized activity (activation), % at 26.1 µM; in the data active = normalized activity above about 1.9%;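 note: purified mutant Fbw7 with reduced substrate affinity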
* hit, by the source's call. Rows were chosen to be rich in hits. Some 3.4% of all compounds tested hit in one or more screens of this group.

SMILES	GPR151 ag	TEAD-YAP inh	MITF inh	FBW7 act
COc1ccc(S(=O)(=O)N2CCCCC2C(=O)O)cc1OC (configuration not stated)	2.5	11.4	9.3	0.2
c1ccc(Sc2nc(N3CCCCC3)nc(N3CCCCC3)n2)nc1	2.3	-8.3	3.1	-0.1
COc1cc(C=O)ccc1OCCc1ccccc1	-9.3	32.9*	5.9	0.1
C[C@@H](c1ccccc1)n1c(=O)[nH]c2ncc(-c3ccc(C(=O)N4CCOCC4)cc3)nc21	0.7	-8.0	12.1	2.0*
Fc1ccc(CN2CCC(N3CCCCC3)CC2)cc1	-0.3	9.8	45.4	-0.2
CN1/C(=C\C(=O)CSCc2ccco2)C(C)(C)c2ccccc21	-0.3	0.2	6.2	-0.4
Cc1ccc(CS(=O)(=O)CC2Nc3ccc(C(=O)N4CCN(c5cccc(C(F)(F)F)c5)CC4)cc3NC2=O)cc1 (configuration not stated)	0.4	0.2	-1.1	-0.2
Cc1onc(-c2ccccc2Cl)c1C(=O)Nc1ccc(-c2nc3ccccc3[nH]2)cc1	3.5	32.5*	-3.2	-0.2
Cc1ccc(-n2nc3c(c2NC(=O)c2ccc([N+](=O)[O-])cc2)CS(=O)(=O)C3)c(C)c1	-0.1	3.6	11.1	0.6
O=C(CNc1ccccc1)N/N=C/c1cc([N+](=O)[O-])ccc1O	4.7	23.3	54.0*	-0.2
CC1CC(=O)Nc2ccc(Br)cc2N1C=O (configuration not stated)	-0.8	-9.9	10.7	-0.2
COCc1cc(CN2CCOCC2)c(O)c2ncccc12	0.7	1.7	89.8*	-2.0
Cc1ccc(NC2=CC(=O)CC(c3ccccc3)C2)cc1 (configuration not stated)	-0.8	42.6*	14.8	0.1
Cc1ccnc(NC(c2ccncc2)c2ccc3ccc(C)nc3c2O)c1 (configuration not stated)	1.0	39.5*	3.6	-0.2
N#Cc1ccc(OCC(=O)c2ccc(Br)cc2)cc1	-0.5	-5.8	-7.6	0.1
COc1cc(C(=O)N2N=C(C)CC2(O)C(F)(F)F)cc(OC)c1OC (configuration not stated)	0.8	59.8*	-2.5	-0.2
COc1ccc2c(c1)CCc1c(C(=O)Nc3cccc(O)c3)noc1-2	-6.1	94.6*	-6.3	0.2
COc1ccc2cc3c(N)nn(C(=O)c4ccccc4F)c3nc2c1	-0.1	55.0*	3.9	-0.1
O=C(Nc1ccccn1)c1cc2ccccc2o1	-9.6	70.5*	10.8	-0.2
CCOC(=O)C1=C(C)N=c2s/c(=C\Cc3cc(Cl)ccc3O)c(=O)n2C1c1ccccc1 (configuration not stated)	-1.3	-10.6	-23.2	-0.1
COc1cc(C2C3=C(CC(C)(C)CC3=O)Nc3ccc4ccccc4c32)ccc1O (configuration not stated)	-1.7	5.5	44.1	0.1
O=C(N/N=C/c1cc(Cl)cc(Br)c1O)c1ccccc1O	0.7	56.7*	26.9	-0.2
CCOc1ccc(NC(=O)COc2c(C)ccc(C)c2C)cc1	1.5	40.6*	3.9	0.0
CCOC(=O)c1cc(NC(=O)CSc2nc(C)nc3sc4c(c23)CCCC4)cc(C(=O)OCC)c1	-0.5	-0.6	21.9	0.3
COc1ccc(N2CCN(C(=O)CN(c3ccccc3C)S(C)(=O)=O)CC2)cc1	-0.8	1.3	72.2*	-0.2
SMILES	GPR151 ag	TEAD-YAP inh	MITF inh	FBW7 act
Nc1c(C(=O)Nc2cccc(C(F)(F)F)c2)sc2nc(-c3cccs3)cc(-c3cccs3)c12	-0.8	-5.4	-4.8	0.2
CCSC1=C(C#N)C(c2ccccc2OC)C(C(=O)OC)C(=O)N1 (configuration not stated)	-0.9	-1.6	0.5	0.0
Cc1cc(N2CCN(c3ccccc3)CC2)nc(NCc2ccccc2)n1	0.2	11.8	2.6	-0.3
O=C1CCCC2=C1C(c1ccc(Br)cc1)n1ncnc1N2 (configuration not stated)	0.4	-7.6	2.0	0.6
COC(=O)c1ccc2c(c1)C(=O)/C(=C/c1ccc(O)cc1)O2	2.4	52.0*	-0.3	0.2
CC(C)N(CCNc1nc(Nc2ccc(N3CCOCC3)cc2)nc2c1ncn2-c1ccsc1)C(C)C	-1.6	38.9*	-1.7	-0.2
CC1(C)CC(=O)C2=C(C1)Nc1ccccc1NC2c1cccc(F)c1 (configuration not stated)	-1.1	11.4	4.1	0.2
O=C(Nc1ccccc1O)c1ccc(N2C(=O)C3C4C=CC(C4)C3C2=O)cc1 (configuration not stated)	1.3	-126.0	-2.1	0.0
COCCN(CCOC)S(=O)(=O)c1ccc(C(=O)Nc2nc(-c3ccc(C)cc3C)cs2)cc1	0.8	35.9*	-2.9	-0.3
C/C(=N/OCO/N=C(\C)c1cccc(F)c1)c1cccc(F)c1	-0.6	4.2	21.5	0.7
Oc1ccc(CCNc2nc(Nc3ccc(N4CCOCC4)cc3)nc3c2ncn3-c2ccsc2)cc1	-2.1	42.4*	19.3	0.1
CSc1nc2ccc(NC(=O)CN3C(=O)CCC3=O)cc2s1	0.7	-14.4	-3.8	0.0
CS(=O)(=O)N1CCN(Cc2ccc(Cl)cc2)CC1	0.1	40.9*	-3.5	0.0
O=C(CC1C(=O)N(c2ccc(Cl)cc2)C(=S)N1Cc1cccs1)Nc1ccc(F)cc1 (configuration not stated)	1.2	6.6	4.0	0.1
COC(=O)c1ccc2nc(-c3ccccc3)c(-c3ccccc3)nc2c1	-0.7	-2.9	-1.0	-0.2
COc1cc(OC)cc(C(=O)N/N=C(\C)CC(=O)NC2CCCCC2)c1	0.1	60.3*	-3.4	-0.1
Cc1sc2nc(C(C)C)n3c(=S)[nH]nc3c2c1C	-8.8	54.7*	-5.0	0.0
O=C(c1cc(=O)c2ccccc2o1)N1CCC(Oc2nc3c(Cl)cccc3s2)CC1	-0.8	8.8	11.9	0.6
COc1ccc(CCn2c(C)cc(C(=O)CSc3nc(N)cc(=O)[nH]3)c2C)cc1	-0.2	33.1*	6.8	-0.1
CCN(CC)S(=O)(=O)c1cccc(C(=O)Nc2ccc(O)cc2)c1	-1.9	48.1*	5.5	0.2
Cc1cc(=O)[nH]c(SCC(=O)N(C)C2CCCCC2)n1	2.8	-17.9	9.1	-0.1
CCOc1cc(CN2CC[C@H]3[C@H](CCC(=O)N3Cc3ccccc3)C2)ccc1O	0.6	-4.3	0.6	-0.1
N[C@H]1CC[C@@H](C(=O)Nc2ccc3cnccc3c2)C1	-0.2	36.3*	6.7	0.3
CCn1c(SCC(=O)Nc2ccc(C(C)=O)cc2)nnc1-c1ccco1	0.4	21.2	3.6	0.0
Cc1cccc(N=c2oc3ccccc3cc2-c2nc3ccccc3[nH]2)c1	-10.7	46.5*	-8.2	-0.1
SMILES	GPR151 ag	TEAD-YAP inh	MITF inh	FBW7 act
O=S(=O)(Cc1ccccc1)NCC1CCCN(Cc2ccoc2)C1 (configuration not stated)	-0.4	1.5	5.7	0.8
CSc1ccccc1C(=O)NCCOc1ccccc1C(C)C	1.0	-3.7	-8.8	-0.1
COc1cc(C(=O)NN2C(=O)c3ccccc3C2=O)cc(OC)c1OC	-0.3	52.5*	-1.7	-0.1
CC1(C)c2ccccc2N2CC(=O)NC21/C=C/c1ccccc1 (configuration not stated)	3.0	3.0	-0.2	0.1
CC(=O)NCC1(c2ccccc2)SC(NC(C)=O)=NN1C(C)=O (configuration not stated)	-0.3	60.2*	16.1	0.4
Cc1cc(C(=O)CCl)c(C)n1-c1ccccc1F	-0.2	6.6	8.1	0.1
COc1cc(/C=N\NC(=O)COc2cc(C)ccc2C(C)C)cc(OC)c1O	-1.4	36.4*	11.2	0.2
COc1ccccc1N(CCC#N)C(=O)COC(=O)c1ccc2c(c1)NC(=O)CS2	1.5	-1.7	5.3	-0.1
